Only some compounds are listed: those with a hit (about 2.3% of all), similar ones and a draw of the others.
Bim-Mcl-1: disrupts Bim peptide binding to human Mcl-1 | Q07820 | hit rate 0.1% among 190,000 | Bead-based flow cytometry, Bim peptide-Mcl-1 binding | inhibition, % at 10 µM; in the data active = inhibition above about 40%
Target sequence (Q07820 whole entry, looked up): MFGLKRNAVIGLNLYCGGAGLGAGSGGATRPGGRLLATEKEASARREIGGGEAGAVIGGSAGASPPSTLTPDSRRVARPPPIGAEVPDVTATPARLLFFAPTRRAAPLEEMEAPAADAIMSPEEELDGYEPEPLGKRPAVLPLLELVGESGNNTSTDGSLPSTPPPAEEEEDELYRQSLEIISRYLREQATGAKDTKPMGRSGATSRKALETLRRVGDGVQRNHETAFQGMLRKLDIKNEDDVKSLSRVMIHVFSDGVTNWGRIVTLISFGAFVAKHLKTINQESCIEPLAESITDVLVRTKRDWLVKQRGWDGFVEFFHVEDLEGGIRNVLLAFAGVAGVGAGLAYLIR
Mcl1 Bid PPI: Mcl-1/Bid interaction inhibition | hit rate 0.97% among 220,000 | inhibition, % at 21.7 µM | AID 1021 | Q07820 | TR-FRET Mcl-1/Bid-Dy647 peptide binding, 1536-well;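 active = compounds that cut the binding signal by more than half at the single screening dose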;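 also: His-tagged Mcl-1 with europium anti-His antibody binding Bid BH3 peptide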
Mcl1 Noxa PPI: disrupts binding of human Mcl-1 to Noxa peptide | hit rate 1.5% among 220,000 | Q07820 | TR-FRET Mcl-1/Noxa peptide binding, 2 h | AID 1022 | inhibition, % at 21.7 µM;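 active = compounds that cut the protein-peptide binding signal by more than 50% relative to plate controls in a single-dose test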;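 also: His-tagged Mcl-1 with rhodamine Noxa BH3 peptide and terbium anti-His antibody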
GLD-1 TGE inh: GLD-1-TGE RNA interaction inhibition (C. elegans). Q17339. purified GLD-1 + fluorescein TGE RNA, fluorescence polarization. inhibition, % at 5.96 µM. hit rate 0.44% among 320,000. AID 2280;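 active = percent inhibition above a per-plate cutoff, the plate mean of test compounds plus 3 SD, cut at about 30% in these data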
Bcl-xL primary: blocks human Bcl-xL binding to Bim BH3 peptide. GST-Bcl-xL / FITC-Bim BH3 peptide fluorescence polarization. Q07817. inhibition, % at 10.9 µM. AID 2129. hit rate 0.7% among 320,000;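 active = inhibition above the mean of all tested compounds plus 3 SD, cutoff set per campaign, cut at about 30% in these data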;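 also: inhibitors lower millipolarization by displacing the labeled peptide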
Target sequence (Q07817 whole entry, looked up): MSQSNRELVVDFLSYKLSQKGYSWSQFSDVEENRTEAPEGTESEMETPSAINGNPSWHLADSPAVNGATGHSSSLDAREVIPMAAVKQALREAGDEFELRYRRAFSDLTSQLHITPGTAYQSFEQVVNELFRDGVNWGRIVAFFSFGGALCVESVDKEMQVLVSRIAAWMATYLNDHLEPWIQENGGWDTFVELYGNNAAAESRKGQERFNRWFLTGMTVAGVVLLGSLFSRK
MCL1-BIM inh: MCL1-BIM-BH3 interaction inhibition (human); Q07820; GST-MCL1 / FITC-Bim-BH3 fluorescence polarization; inhibition, % at 10.9 µM; hit rate 0.68% among 320,000;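 active = inhibition above the mean inhibition of all tested compounds plus 3 SD, set per campaign, cut at about 40% in these data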;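 also: higher means more loss of mP so more displacement of Bim peptide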
Each line names hits and unclear results; the compound was inactive in the other large screens.

COc1ccc(C(=O)NCCCN2CCCC2=O)cc1	none
COc1ccc(S(=O)(=O)N(C)C[C@H]2Oc3c(NC(=O)C4CCCCC4)cccc3C(=O)N([C@H](C)CO)C[C@@H]2C)cc1	none (no result: Bim-Mcl-1, Mcl1 Bid PPI, Mcl1 Noxa PPI, Bcl-xL primary, MCL1-BIM inh)
Cc1cccc(C(=O)NC(=S)NNC(=O)c2ccc(Cl)cc2)c1	Mcl1 Noxa PPI 88.0
O=C(CN(Cc1ccc(F)cc1)S(=O)(=O)c1ccccc1)N1CCCCC1	Mcl1 Noxa PPI 62
CCCCN(C)CCCNC(=O)c1cn(CC)c2ccc(S(=O)(=O)N3CCc4ccccc4C3)cc2c1=O	Mcl1 Noxa PPI 53
CC(C)(C)NC(=O)c1ccc2c(c1)N(CC(=O)N1CCCCC1)C(=O)C(C)(C)O2	none (no result: Bim-Mcl-1, Mcl1 Bid PPI, Mcl1 Noxa PPI)
CCCCCCCCCCCCCCCC[n+]1cccc2ccccc21	Mcl1 Bid PPI 91.1, Mcl1 Noxa PPI 88.8
NNc1nc(C(F)(F)F)nc2ccccc12	none
Cc1ccc(NC2Sc3ccccc3NC2=O)cc1 (centres undefined)	Mcl1 Noxa PPI 55.9
Oc1cc(-n2cccn2)c(O)cc1-n1cccn1	Mcl1 Noxa PPI 70 (no result: Bim-Mcl-1)
C=CCOc1nc2c(c(=O)n(C)c(=O)n2C)n1C	Bcl-xL primary 36
COc1ccc2c(N)c(C(=O)NN)[nH]c2c1	Mcl1 Noxa PPI 63.6 (no result: Bim-Mcl-1)
O=C(CNC(=O)c1cccc(F)c1)NC1CC1	none (no result: Bim-Mcl-1, Mcl1 Bid PPI, Mcl1 Noxa PPI, Bcl-xL primary, MCL1-BIM inh)
O=C(/C=C/c1ccco1)NCC1OCCc2ccccc21 (centres undefined)	Mcl1 Noxa PPI 62 (no result: Bim-Mcl-1)
CCN1CCN(Cc2c(O)ccc3c2O/C(=C\C=C\c2ccccc2OC)C3=O)CC1	Bcl-xL primary 39
OCC(O)CN1CCCC1 (centres undefined)	none (no result: Bim-Mcl-1)
O=c1/c(=C/c2ccccn2)sc2nc3ccccc3n12	none
CNc1ccc(Br)cc(C(=O)/C=C/c2cccc(OC)c2)c1=O	Mcl1 Noxa PPI 81
COc1ccc(/C=N/NC(=O)c2nn(-c3ccc(C)c(C)c3)c(=O)c3ccccc23)cc1	none
CCN(C(=O)CCNC(=O)Cn1cnc2ccccc2c1=O)c1ccccc1F	none (no result: Bim-Mcl-1, Mcl1 Bid PPI, Mcl1 Noxa PPI)
O=C1NC(=O)N(Cc2ccccc2)C1=O	Bcl-xL primary 57, MCL1-BIM inh 53 (no result: Bim-Mcl-1, Mcl1 Bid PPI, Mcl1 Noxa PPI)
O=C(NCCCN1CCCC1=O)c1ccc2c(c1)OCO2	Mcl1 Bid PPI 61.9
CCN1C(=O)c2cccc3c(NC(=O)C4CCCCC4)ccc1c23	Mcl1 Bid PPI 83
COc1cc(/C=C2\SC(=O)N(Cc3ccc(Cl)cc3)C2=O)cc([N+](=O)[O-])c1O	Mcl1 Bid PPI 90.5, Mcl1 Noxa PPI 91.7 (no result: GLD-1 TGE inh, Bcl-xL primary, MCL1-BIM inh)
Nc1nccnc1C(=O)OCC(=O)c1ccc[nH]1	none (no result: Bim-Mcl-1, Mcl1 Bid PPI, Mcl1 Noxa PPI)
N#C/C(=C\c1cccc(Br)c1)C(=O)N1CCCCC1	none (no result: Bim-Mcl-1, Mcl1 Bid PPI, Mcl1 Noxa PPI)
CCC(c1nnc(SCC(=O)Nc2cc(S(C)(=O)=O)ccc2Cl)n1Cc1ccccc1)N(C)C (centres undefined)	none (no result: Bim-Mcl-1, Mcl1 Bid PPI, Mcl1 Noxa PPI)
COc1ccccc1C(=O)Nc1ccnn1C1CCN(C(C)CSC)CC1 (centres undefined)	Bcl-xL primary 41.5, MCL1-BIM inh 45.1 (no result: Bim-Mcl-1, Mcl1 Bid PPI, Mcl1 Noxa PPI)
COc1cccc2c(=O)c(C/C=C(/C)Cl)c(C)[nH]c12	Mcl1 Bid PPI 91.6
CN(C)c1ccc(NS(=O)(=O)c2ccc(Cl)cc2)cc1	Mcl1 Noxa PPI 61
O=[N+]([O-])c1ccc2sc(SCc3nc4ccccn4c3Br)nc2c1	Mcl1 Noxa PPI 55.6
O=C(NCC1CCOCC1)c1ccc2nc(Cc3cccc(Cl)c3)oc2c1	none (no result: Bim-Mcl-1, Mcl1 Bid PPI, Mcl1 Noxa PPI)
CC(=O)c1ccc(-n2c(CCC(=O)O)ccc2-c2cccs2)cc1	Mcl1 Noxa PPI 69
CC(C)n1cnc2cc(NCc3ccco3)ccc21	Mcl1 Noxa PPI 52.0
Cc1ccc(-c2nn(C)c(=O)c3ccccc23)cc1CNC(=O)Cn1nc(-c2ccccc2)c2ccccc2c1=O	Mcl1 Bid PPI 77 (no result: GLD-1 TGE inh, Bcl-xL primary, MCL1-BIM inh)
CC(=O)N1CCc2c(sc(NC(=O)c3ccc4c(c3)OCCO4)c2C#N)C1	none
O=C(/C=C/N1CCOCC1)c1coc2ccccc12	Mcl1 Bid PPI 71
COc1cc(C(C)=O)ccc1OCC(O)CNCC1(N2CCCCC2)CCCCC1 (centres undefined)	none
COc1ccc(NC(=O)c2cc(S(=O)(=O)N3CCCCC3)c[nH]2)cc1	none (no result: Bim-Mcl-1, Mcl1 Bid PPI, Mcl1 Noxa PPI)
Cc1[nH]c2ccc(C(=O)NCCCN3CCN(C)CC3)cc2c1C	none (no result: Bim-Mcl-1, Mcl1 Bid PPI, Mcl1 Noxa PPI)
O=C(NNC(=S)NC(=O)c1sc2ccccc2c1Cl)c1ccc(Cl)cc1	Mcl1 Noxa PPI 53.4
COc1cccc(NC(=O)CN(C)C(=O)CC(NC(=O)c2ccccc2Cl)c2ccccc2)c1 (centres undefined)	none (no result: Bim-Mcl-1, Mcl1 Bid PPI, Mcl1 Noxa PPI)
O=C(OCC(=O)N1CCN(c2ccccc2)CC1)c1nc(Cl)ccc1Cl	none (no result: Bim-Mcl-1, Mcl1 Bid PPI, Mcl1 Noxa PPI)

Assay outcomes deposited in PubChem BioAssay by several laboratories.
